Results filed as inconclusive are left out. Where a call stands in place of a potency, no number is given. The source made the active and inactive calls. Calls follow the shape of the dose curve; as a rule, active = well fitted cell-killing curve with a large enough effect; inconclusive = small, poorly fitted or top-dose-only effect; inactive = no such curve, though single readings can be large or run the other way.
Experiment: qHTS of pediatric cancer cell lines to identify multiple opportunities for drug repurposing: Primary screen for SJ-GBM2 cells (AID 1347091)
Conditions: SJ-GBM2 viability, CellTiter-Glo luminescence, 48 h; series mostly up to 46 µM
Excerpt: Drug repurposing or repositioning has been offered as a strategy for drug development in oncology programs. This approach has special potential for childhood cancers and other rare or orphan diseases, where the expected return on new drug development has been a disincentive to pharmaceuticals.
In this project we exploit the poly-pharmacology of drugs to discover new indications via phenotypic screening of a panel of 19 well-characterized cell lines derived from solid tumors seen in children and adolescents. The goal is to identify approved drugs with previously unrecognized anticancer properties that has the potential to reveal new mechanisms and biological processes involved in carcinogenesis or drug resistance. We employed a titration-based paradigm (quantitative high-throughput screening or qHTS), where all compounds were tested at multiple concentrations for their effect on cell viability. Concentration-response curves (CRCs) were derived directly from the primary screen, and both potency and efficacy values were used to identify compounds with robust bioactivity profiles. We screened the NIH Chemical Genomics Center (NCGC) Pharmaceutical Collection (NPC) and Mechanism Interrogation Plate (MIPE) small molecule collections of approved and investigational compounds against these cell lines; and measured metabolically active cells after 48 hours of compound treatment as a proxy for cell viability.
Assay Submitter: Nathalia J. Martinez, National Center for Advancing Translational Sciences, National Institutes of Health, Rockville, MD, USA; email: natalia.martinez@nih.gov
[1] Shen, M et al. Quantitative high-throughput phenotypic screening of pediatric cancer cell lines identifies multiple opportunities for drug repurposing. Oncotarget 2017 Dec 19;9(4):4758-4772. PMID 29435139.
The cells were obtained from University of North Carolina (UNC), Pediatric Preclinical Testing Program (PPT), and Coriell Institute (CI).
qHTS cell viability assay:
Cells were assayed in growth media at a density of 500-1,000 cells/well. Five microliters of cells were dispensed into 1,536-well, white, solid-bottom, TC-treated plates (Greiner Bio One) using a multidrop dispenser and incubated at 37 degrees C, 5% CO2, under a humidified atmosphere for 5 hours. Twenty-three nanoliters of compounds and controls (neutral control DMSO or positive control bortezomib at final concentration of 2.3 µM) were subsequently transferred by Kalypsys pintool. For primary screens, the MIPE collection was tested at 11-point dilutions (final concentrations range from 0.78 nM to 46 µM) and the NPC collection at 8-point dilutions (final concentrations range from 0.59 nM to 46 µM). Compounds tested in follow-up screens were assayed at 11-point dilutions. Cells were incubated for 48 hours, followed by addition of 3 uL of CellTiter-Glo (Promega). After a 15 min incubation at room temperature, samples were analyzed for luminescence intensity using a ViewLux High-throughput CCD imager equipped with clear filters.
Potency is read from the fitted curve at half-maximal effect.

SMILES | Potency
CCOC(=O)C1=C(N)Oc2ccc(Br)cc2C1C(C#N)C(=O)OCC (stereo not given) | 7430 nM (active)
CCCCCNC(=O)N1CCC(CN(Cc2ccc(Cl)cc2)Cc2ccc([N+](=O)[O-])s2)C1 (stereo not given) | inactive
COc1cc2nc(-c3ccc(N4CCN(C)CC4)cc3)nc(NCCN3CCOCC3)c2cc1OC | 148 nM (active)
O=C1C[C@@H](c2ccc(O)cc2)Oc2cc(O)cc(O)c21 | inactive
CCOC(=O)O[C@]1(C(=O)OCCl)CC[C@@H]2[C@H]3CCC4=CC(=O)C=C[C@]4(C)[C@@H]3[C@@H](O)C[C@@]21C | inactive
CC(=O)Nc1ccc([C@H](C)C(=O)Nc2ncc(C(C)C)s2)cc1 | 743 nM (active)
O=C1NCC2(CCN(CCc3ccccc3)CC2)O1 | inactive
O=c1c(-c2ccc(O)cc2)coc2cc(O[C@@H]3O[C@H](CO)[C@H](O)[C@H](O)[C@H]3O)ccc12 | inactive
O=C(O)CCc1nc(-c2ccccc2)c(-c2ccccc2)o1 | inactive
O=C(O)[C@H]1O[C@H](Oc2cc3oc(-c4ccccc4)cc(=O)c3c(O)c2O)[C@H](O)[C@@H](O)[C@H]1O | inactive
Nc1nc(F)nc2c1ncn2[C@@H]1O[C@H](COP(=O)(O)O)[C@@H](O)[C@H]1O | 662 nM (active)
CC[C@]1(O)C[C@@H]2CN(CCc3c([nH]c4ccccc34)[C@@](C(=O)OC)(c3cc4c(cc3OC)N(C)[C@H]3[C@@](O)(C(=O)OC)[C@H](OC(C)=O)[C@]5(CC)C=CCN6CC[C@]43[C@@H]65)C2)C1 | 75 nM (active)
CCCNC(=O)NS(=O)(=O)c1ccc(Cl)cc1 | inactive
O=C1c2c(O)cc(O)cc2O[C@H](c2cc(O)c(O)c(O)c2)[C@H]1O | inactive
CCNc1cc(NC2CCC(O)CC2)nc(Nc2ccc3c(ccn3Cc3ccccc3)c2)n1 (stereo not given) | 29600 nM (active)
O=C(O)c1cc(O)c2c(c1)C(=O)c1cccc(O)c1C2=O | inactive
CON=C(C(=O)N[C@@H]1C(=O)N2C(C(=O)OCOC(=O)C(C)(C)C)=C(C=Cc3scnc3C)CS[C@H]12)c1csc(N)n1 | inactive
CC#CCn1c(N2CCC[C@@H](N)C2)nc2c1c(=O)n(Cc1nc(C)c3ccccc3n1)c(=O)n2C | inactive
O=c1cc(-c2ccccc2)oc2cc(O)c(O)c(O)c12 | inactive
CC(C)=CC[C@@H](O)C1=CC(=O)c2c(O)ccc(O)c2C1=O | 1050 nM (active)

SMILES | Potency
O=C(O)c1ccccc1C(=O)Nc1ccc(-c2ccccc2)cc1 | inactive
COC(=O)[C@@H]1[C@H]2C[C@H]3c4[nH]c5ccccc5c4CCN3C[C@@H]2CC[C@@H]1O | inactive
CCCCCCCCCCCC1=C(O)C(=O)C=C(O)C1=O | 33.2 nM (active)
COc1cc2c(cc1OC)CN(CCc1ccc(NC(=O)c3cc(OC)c(OC)cc3NC(=O)c3cnc4ccccc4c3)cc1)CC2 | inactive
COc1ccc(-c2coc3cc(O)ccc3c2=O)cc1 | inactive
Clc1ccc(Cn2c(CN3CCCC3)nc3ccccc32)cc1 | inactive
CCN(CC)CCOC(=O)c1ccc(N)cc1 | inactive
CC(=Cc1ccccc1)C=C1SC(=S)N(CC(=O)O)C1=O | inactive
CC(=O)c1ccc(S(=O)(=O)NC(=O)NC2CCCCC2)cc1 | inactive
CN1C[C@H]2c3ccccc3Oc3ccc(Cl)cc3[C@@H]2C1 | inactive
O=C(NCCN1CCOCC1)c1ccc(Cl)cc1 | inactive
NCCS | inactive
CS(=O)c1ccc(-c2nc(-c3ccc(F)cc3)c(-c3ccncc3)[nH]2)cc1 (stereo not given) | 42900 nM (active)
O=C1NC(=O)C(=Cc2ccc(-c3ccc(F)cc3)o2)S1 | inactive
O=C(NCc1ccncc1)C12C[C@H]3C[C@@H](C1)CC(c1ccc(Cl)cc1)(C3)C2 | 20900 nM (active)
Cc1nc(N)sc1-c1ccnc(Nc2ccc(N3CCOCC3)cc2)n1 | 2350 nM (active)
CC(C)(C)c1ccc(C(O)CCCN2CCC(C(O)(c3ccccc3)c3ccccc3)CC2)cc1 (stereo not given) | inactive
CCN1CCC[C@H]1CNC(=O)c1cc(S(N)(=O)=O)ccc1OC | inactive
CC(C)(C)OC(=O)N[C@H]1CCCCCC=C[C@@H]2C[C@@]2(C(=O)NS(=O)(=O)C2CC2)NC(=O)[C@@H]2C[C@@H](OC(=O)N3Cc4cccc(F)c4C3)CN2C1=O | inactive
C[C@@H]1CCN(C(=O)CC#N)C[C@H]1N(C)c1ncnc2[nH]ccc12 | inactive
